{"source": "PubChem BioAssay AID1347165", "about": "(National Center for Advancing Translational Sciences (NCATS), 2019)", "note": "About 5,700 (2.6%) of roughly 220,000 compounds were called active. Not shown: some 18% with an inconclusive outcome. The entries come from a sample that favours actives as a whole. Values without a mark were called inactive. Calls follow the shape of the dose curve; as a rule, active = well fitted inhibition curve with a large enough effect; inconclusive = small, poorly fitted or top-dose-only effect; inactive = no such curve, though single readings can be large or run the other way."}
{"target": "Lysine-specific demethylase 5B (Homo sapiens) (UniProt Q9UGL1)", "sequence (Q9UGL1 whole entry, looked up)": "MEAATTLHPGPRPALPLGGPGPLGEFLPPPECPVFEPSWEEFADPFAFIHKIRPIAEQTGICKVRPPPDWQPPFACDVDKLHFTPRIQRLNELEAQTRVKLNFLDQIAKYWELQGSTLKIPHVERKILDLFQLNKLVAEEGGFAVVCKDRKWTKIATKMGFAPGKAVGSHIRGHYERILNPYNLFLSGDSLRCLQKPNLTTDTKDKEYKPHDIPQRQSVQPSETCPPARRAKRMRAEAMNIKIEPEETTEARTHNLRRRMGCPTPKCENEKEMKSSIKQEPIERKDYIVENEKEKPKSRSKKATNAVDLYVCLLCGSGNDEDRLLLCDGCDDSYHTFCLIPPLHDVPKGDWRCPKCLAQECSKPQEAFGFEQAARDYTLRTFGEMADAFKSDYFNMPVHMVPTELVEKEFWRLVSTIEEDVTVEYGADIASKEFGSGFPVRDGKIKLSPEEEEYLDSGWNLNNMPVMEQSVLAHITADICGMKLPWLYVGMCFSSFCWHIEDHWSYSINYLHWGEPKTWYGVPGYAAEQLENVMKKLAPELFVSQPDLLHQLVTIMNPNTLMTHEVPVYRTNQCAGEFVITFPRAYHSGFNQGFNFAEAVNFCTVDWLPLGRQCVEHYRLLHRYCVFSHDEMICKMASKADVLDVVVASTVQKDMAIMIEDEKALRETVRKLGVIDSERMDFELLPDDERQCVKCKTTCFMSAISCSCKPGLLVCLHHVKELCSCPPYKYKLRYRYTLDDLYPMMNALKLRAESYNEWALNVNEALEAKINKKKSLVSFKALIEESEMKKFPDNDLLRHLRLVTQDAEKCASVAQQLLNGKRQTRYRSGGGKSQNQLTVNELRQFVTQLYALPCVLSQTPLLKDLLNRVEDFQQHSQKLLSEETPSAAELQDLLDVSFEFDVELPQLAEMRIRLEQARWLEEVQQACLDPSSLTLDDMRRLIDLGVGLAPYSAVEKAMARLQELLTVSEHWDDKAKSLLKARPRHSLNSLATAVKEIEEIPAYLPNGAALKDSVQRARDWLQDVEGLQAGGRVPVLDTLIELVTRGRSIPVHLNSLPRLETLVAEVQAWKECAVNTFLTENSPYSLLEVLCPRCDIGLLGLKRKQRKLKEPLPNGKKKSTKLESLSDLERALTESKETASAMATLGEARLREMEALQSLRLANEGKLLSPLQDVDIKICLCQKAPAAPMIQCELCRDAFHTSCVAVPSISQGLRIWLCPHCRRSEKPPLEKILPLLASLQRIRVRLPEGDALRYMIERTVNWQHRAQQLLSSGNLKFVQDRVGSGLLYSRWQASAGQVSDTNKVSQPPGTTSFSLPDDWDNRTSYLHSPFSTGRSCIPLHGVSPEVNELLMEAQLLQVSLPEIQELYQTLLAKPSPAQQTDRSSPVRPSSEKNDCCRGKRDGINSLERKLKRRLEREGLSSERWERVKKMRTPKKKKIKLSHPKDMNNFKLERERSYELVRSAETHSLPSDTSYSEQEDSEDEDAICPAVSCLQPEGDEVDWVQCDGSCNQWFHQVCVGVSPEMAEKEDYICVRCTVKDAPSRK", "assay": "Primary screen for KDM5B Histone Demethylases FDH-coupled qHTS; also: nearly all actives have a fitted effect of over 70% in size; also: potency is read from the fitted curve at half-maximal effect; as to activity change, negative = inhibition: 0% is about no effect", "conditions": "FDH-coupled NADH fluorescence (FDH is formaldehyde dehydrogenase); series mostly up to 57.7 µM; activity change, negative = inhibition: at the top concentration", "outline": "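KDM5BΔAP (200 nM final) in 50 mM HEPES pH 7.5, 0.01% Tween-20 was preincubated 10 min at RT with compound over a concentration range. Substrate mix (H3K4me3 12.5 µM, α-KG 25 µM, Fe²⁺, ascorbate, NAD⁺, FDH) was added, and NADH fluorescence change over 30 min gave dose-response curves.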"}
{"compound": "COc1ccc(OC)c(CCNC(=O)c2nn(C)c3c2CS(=O)(=O)c2ccccc2-3)c1", "activity change, negative = inhibition": "13.7%"}
{"compound": "CCCOc1ccccc1C(=O)N1CCC2(CC1)[C@H](O)C[C@@H]2OCCN", "activity change, negative = inhibition": "-7.52%"}
{"compound": "CNCCCNC(=O)C(=O)Nc1cccc2[nH]ccc12", "activity change, negative = inhibition": "77.9%"}
{"compound": "Cc1ccc(C)c(N2CCN(C(=O)Cn3nc(C)c4sc5ccccc5c4c3=O)CC2)c1", "activity change, negative = inhibition": "-5.55%"}
{"compound": "Cc1nc2cc(NC(=O)c3ccc(C(=O)c4ccccc4)cc3)ccc2o1", "activity change, negative = inhibition": "3.23%"}
{"compound": "CCOc1ccc(CN(C)CC(O)COc2ccc(C)cc2C)cc1OC", "note": "(stereo not given)", "activity change, negative = inhibition": "-21.4%"}
{"compound": "COCCCNS(=O)(=O)c1cccc(S(=O)(=O)c2cccc(S(=O)(=O)NCCCOC)c2)c1", "activity change, negative = inhibition": "0.814%"}
{"compound": "COc1ccccc1-c1ccc(C(=O)O)cc1", "Potency": "112 µM (active)"}
{"compound": "COc1ccc(CNC(=O)c2cc3n(n2)CC(c2ccc4c(c2)OCO4)OC3)c(OC)c1", "note": "(stereo not given)", "Potency": "31.6 µM (active)"}
{"compound": "O=C(CCNc1c(-c2ccc(F)cc2)nc2cnccn12)Nc1ccc2c(c1)OCO2", "Potency": "25.1 µM (active)"}
{"compound": "O=C(Nc1ccccc1)O[C@@H]1CO[C@H]2[C@@H]1OC[C@@H]2NS(=O)(=O)c1cccc2cccnc12", "activity change, negative = inhibition": "-31.2%"}
{"compound": "Cc1ccc(-c2csc3c2NC(=O)CC3c2ccc(C)cc2)cc1", "note": "(stereo not given)", "activity change, negative = inhibition": "-12.4%"}
{"compound": "COCc1noc(-c2ccc(NCCN3CCNC3=O)nc2)n1", "activity change, negative = inhibition": "30.3%"}
{"compound": "CC(Sc1nc(N)cc(N)n1)C(=O)c1ccc(Cl)cc1", "note": "(stereo not given)", "activity change, negative = inhibition": "8.79%"}
{"compound": "COc1ccccc1NC(=O)C1CCN(c2nc3ccccc3nc2OC)CC1", "activity change, negative = inhibition": "35.1%"}
{"compound": "O=C(/C=C/c1ccc(F)cc1)NNC(=O)c1ccc(NC(=O)C2CCCCC2)cc1", "activity change, negative = inhibition": "22.8%"}
{"compound": "Cc1c(-c2ccccc2)oc2c(C(=O)N3CCN(C(=O)c4ccccc4)CC3)cccc2c1=O", "activity change, negative = inhibition": "-12.4%"}
{"compound": "N#Cc1cccnc1-c1cccc(C(=O)O)c1", "activity change, negative = inhibition": "19.4% [at 149 µM]"}
{"compound": "NC(=O)c1ccc(OC2CCN(C(=O)c3ccc(F)cc3)CC2)nc1", "activity change, negative = inhibition": "-3.04%"}
{"compound": "Cc1ccccc1/C=C1\\Oc2cc(OS(C)(=O)=O)ccc2C1=O", "activity change, negative = inhibition": "-4.69%"}
{"compound": "COc1ccc(NC(=O)O[C@@H]2CO[C@H]3[C@@H]2OC[C@@H]3NC(=O)NC2CCCCC2)cc1", "activity change, negative = inhibition": "-26.3% [at 86.2 µM]"}
{"compound": "Cc1oc(-c2cccs2)nc1CC(=O)N1CCC2(CC1)NC(=O)NC2=O", "activity change, negative = inhibition": "-260%"}
{"compound": "Cc1ccc2[nH]c(=O)c(CCC(=O)NCc3ccncc3)cc2c1", "Potency": "25.1 µM (active)"}
{"compound": "COc1ccc(NC(=O)O[C@@H]2CO[C@H]3[C@@H]2OC[C@@H]3NC(=O)C2CCCCC2)cc1", "activity change, negative = inhibition": "0.55% [at 86.2 µM]"}
{"compound": "Fc1ccc2oc([C@H]3CCN(C4CCOCC4)C3)nc2c1", "Potency": "44.7 µM (active)"}
{"compound": "CC1CCC2(CC1)NC(=O)N(CC(=O)NCc1ccco1)C2=O", "note": "(stereo not given)", "activity change, negative = inhibition": "10.1%"}
{"compound": "CN(C)C[C@@H]1CN(c2ncccn2)C[C@H]1NC(=O)Cc1ccccc1Cl", "Potency": "22.4 µM (active)"}
{"compound": "Cc1ccc(C(=O)NCc2nc(C)cs2)cn1", "activity change, negative = inhibition": "9.74%"}
{"compound": "Cc1ccccc1OCc1nnc(SCC(=O)c2ccc(Cl)cc2)n1C", "activity change, negative = inhibition": "-16.4%"}
{"compound": "CCOc1ccccc1NC(=O)Cc1c(C)[nH]n(-c2nc(-c3ccccc3)cs2)c1=O", "activity change, negative = inhibition": "-0.446%"}
{"compound": "CCNC(=O)NC(=O)C(C)Sc1nc(-c2ccccc2)c(-c2ccccc2)o1", "note": "(stereo not given)", "activity change, negative = inhibition": "-0.479%"}
{"compound": "COc1cccc(CNC(=O)CC(C)CC(=O)O)c1", "note": "(stereo not given)", "activity change, negative = inhibition": "-3.92%"}
{"compound": "COc1ccc(-n2nc(-c3ccccc3)n(CC(=O)N(C)CC(C)C)c2=O)cc1", "Potency": "31.6 µM (active)"}
{"compound": "Cc1cc(Cl)ccc1-c1ccc(CN)cc1", "activity change, negative = inhibition": "-4.89% [at 149 µM]"}
{"compound": "CCOC(=O)N1CCC(NC(=O)CS(=O)Cc2nc(-c3ccccc3F)oc2C)CC1", "note": "(stereo not given)", "activity change, negative = inhibition": "4.01%"}
{"compound": "O=C(NCc1cccnc1)c1cnc2ccccc2n1", "activity change, negative = inhibition": "-14.4%"}
{"compound": "CC(Oc1ccc(Cl)cc1)c1nc(-c2ccc(Cl)cc2)no1", "note": "(stereo not given)", "activity change, negative = inhibition": "-5%"}
{"compound": "COCC(=O)N[C@H]1CO[C@H]2[C@@H]1OC[C@@H]2Nc1nccc(C(C)(C)C)n1", "activity change, negative = inhibition": "2.28% [at 86.2 µM]"}
{"compound": "Cc1cccc2nnc(N3CCN(C(=O)c4ccc(F)c(F)c4)CC3)n12", "Potency": "28.2 µM (active)"}
{"compound": "O=C(NCc1cccnc1)c1ccc2c(c1)n(Cc1ccc(F)cc1)c(=O)c1ccnn12", "Potency": "25.1 µM (active)"}
{"compound": "CC(=O)N1CCCC2(C1)CN(C)c1ccc(C(=O)NC3CC3)cc12", "note": "(stereo not given)", "Potency": "25.1 µM (active)"}
{"compound": "CCOC(=O)C1CCN(CCC(=O)Nc2cc(OC)cc(OC)c2)CC1", "activity change, negative = inhibition": "-4.23%"}
{"compound": "Cc1ccc(C2(O)CCN(C(=O)c3ccccc3-c3nn[nH]n3)CC2)nc1", "activity change, negative = inhibition": "-17.5%"}
{"compound": "CCn1c(=O)c2ccccc2n(CC(=O)Nc2ccccc2C(F)(F)F)c1=O", "activity change, negative = inhibition": "2.98%"}
{"compound": "CN(Cc1cccc2ccccc12)C1CCc2ccccc21", "note": "(stereo not given)", "activity change, negative = inhibition": "-26.7% [at 86.2 µM]"}
{"compound": "Cc1ccccc1N(C)C1CN(Cc2cccc3ccccc23)C1", "activity change, negative = inhibition": "8.42% [at 149 µM]"}
{"compound": "CC(C)(C)c1ccnc(N[C@H]2CO[C@H]3[C@@H]2OC[C@@H]3NC(=O)CC2(CC(=O)O)CCCC2)n1", "activity change, negative = inhibition": "-9.63%"}
{"compound": "O=C1CCC(C(=O)NCc2ccc(-c3cnc4c(Oc5ccccc5)nccn34)cc2)N1", "note": "(stereo not given)", "Potency": "35.5 µM (active)"}
{"compound": "N#Cc1ccccc1Sc1ccccc1C(=O)NC1CCCCC1", "activity change, negative = inhibition": "17.8%"}
{"compound": "Cc1nn(CC(=O)O)c(=O)c2nc(C(C)C)sc12", "activity change, negative = inhibition": "2.56%"}
{"compound": "O=C(Cc1cccc(F)c1)NC1CCC(c2ccccc2)CC1", "note": "(stereo not given)", "activity change, negative = inhibition": "-0.961%"}
{"compound": "CN(Cc1nnc(-c2ccc(Br)s2)o1)C1CCCC1", "activity change, negative = inhibition": "-4.13%"}
{"compound": "C[S+](=O)([O-])c1cccc(-c2ncc3c(n2)OCCN(Cc2ccc(F)cc2F)C3=O)c1", "activity change, negative = inhibition": "14%"}
{"compound": "Cc1cccc(N2CCN(C(=O)c3cnc(N4CCCC4)nc3C)CC2)c1C", "activity change, negative = inhibition": "-25.8%"}
{"compound": "Cc1ccccc1NC(=O)CN1C(=O)C(C)(C)c2ccccc21", "activity change, negative = inhibition": "-4.69%"}
{"compound": "CC(C)C1=C/C(=C/c2ccccc2)C(C)/C(=C/c2ccccc2)C1=O", "note": "(stereo not given)", "activity change, negative = inhibition": "-32%"}
{"compound": "COCCNC(=O)C1CCN(S(=O)(=O)c2ccc3c(ccn3C)c2)CC1", "activity change, negative = inhibition": "18.1%"}
{"compound": "CC(C)(C)c1ccnc(N[C@H]2CO[C@H]3[C@@H]2OC[C@H]3OC(=O)Nc2cccc(C(F)(F)F)c2)n1", "activity change, negative = inhibition": "-8.49%"}
{"compound": "CN(C)c1cccc(-c2cn(C)c(=O)n3cc(COc4ccc(Cl)cc4)nc23)c1", "Potency": "25.1 µM (active)"}
{"compound": "COc1ccc(NC(=O)C2CCCN(Cc3nc(-c4ccc(OC)c(OC)c4)no3)C2)cc1OC", "note": "(stereo not given)", "activity change, negative = inhibition": "13.9%"}
